The results in this text go back to PubChem BioAssay.

Activity calls are given as the source filed them. Unless noted, how the calls were made is not given here.

A short description of experiment [1]: resazurin metabolic signal in HepG2 cells – cell-based, resazurin fluorescence, 24 h, PK04 Diversity Set, profiling panel (AID 1172). The settings on record: HepG2 viability, higher = more signal.
A short description of experiment [2]: budding yeast growth changes without added modifier – OD600, strain BY4716, 24 h, basal condition, primary screen (AID 1173). Conditions: S. cerevisiae BY4716 growth, OD600, 24 h; higher = more signal, called active from +8 up or from −8 down.
The nature of experiment [3]: viability profiling in MM1S myeloma cells – cell-based, resazurin fluorescence, basal, 24 h, PK04 Diversity Set, profiling panel (AID 1174).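 Further: MM1S multiple myeloma cell line.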 Conditions: higher = more signal, called active from +8 up or from −8 down.
Experiment [4] addresses Dihydroorotate dehydrogenase (quinone), mitochondrial (Plasmodium falciparum (isolate 3D7)) (UniProt Q08210). Briefly: inhibition of P. falciparum DHODH – biochemical, C-terminal His tag, absorbance 600 nm, primary screen (AID 1175).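 Further: recombinant parasite enzyme with a five histidine tag at its C terminus.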 Conditions: PfDHODH enzyme, DCIP absorbance 600 nm; higher = more signal, called active from +8 up or from −8 down.
Experiment [5] can be described thus: inhibition of PAO1 biofilm formation – strain PAO1, LB-PBS medium, absorbance 600 nm, primary screen (AID 1176). The settings on record: P. aeruginosa PAO1 growth/biofilm, A600, 12 h; higher = more signal.
Experiment [6] in a line: growth modulation of vineyard yeast isolate – strain RM11-1a, OD600, basal, 24 h, primary screen (AID 1177).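 Further: cultures grown under basal conditions with no added stressor.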 The settings on record: S. cerevisiae RM11-1a growth, OD600, 24 h; higher = more signal, called active from +8 up or from −8 down.
A short description of experiment [7]: growth of efflux-deficient E. coli DRC39 – strain DRC39, OD650, 24 h, E. coli filamentation inducers, primary screen (AID 1178).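 Further: growth measured as culture turbidity by optical density at 650 nm.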 The settings on record: E. coli DRC39 acrAB, higher = more signal, called active from +8 up or from −8 down.
The nature of experiment [8]: growth of efflux-deficient E. coli DRC39 – strain DRC39, OD650, 48 h, E. coli filamentation inducers, primary screen (AID 1179).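 Further: screen aims at cell division blockers that make cells filament.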 Conditions: E. coli DRC39 delta-acrAB growth, higher = more signal, called active from +8 up or from −8 down.
Experiment [9] can be described thus: viability profiling in RPMI8226 myeloma cells – cell-based, resazurin fluorescence, basal, 24 h, PK04 Diversity Set, profiling panel (AID 1180).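 Further: RPMI8826 multiple myeloma cell line at 5000 cells per well.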 The settings on record: higher = more signal.
Experiment [10] deals with E3 ubiquitin-protein ligase XIAP (Homo sapiens) (UniProt P98170). Briefly: small molecules binding XIAP protein – biophysical, small-molecule microarray, fluorescence 635 nm, primary screen (AID 1181).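 Further: score merges 667 nm emission and signal to noise over triplicate slides.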 Conditions: higher = more signal.
E3 ubiquitin-protein ligase XIAP (Homo sapiens), sequence (P98170 whole entry, looked up, the tested form may be a part): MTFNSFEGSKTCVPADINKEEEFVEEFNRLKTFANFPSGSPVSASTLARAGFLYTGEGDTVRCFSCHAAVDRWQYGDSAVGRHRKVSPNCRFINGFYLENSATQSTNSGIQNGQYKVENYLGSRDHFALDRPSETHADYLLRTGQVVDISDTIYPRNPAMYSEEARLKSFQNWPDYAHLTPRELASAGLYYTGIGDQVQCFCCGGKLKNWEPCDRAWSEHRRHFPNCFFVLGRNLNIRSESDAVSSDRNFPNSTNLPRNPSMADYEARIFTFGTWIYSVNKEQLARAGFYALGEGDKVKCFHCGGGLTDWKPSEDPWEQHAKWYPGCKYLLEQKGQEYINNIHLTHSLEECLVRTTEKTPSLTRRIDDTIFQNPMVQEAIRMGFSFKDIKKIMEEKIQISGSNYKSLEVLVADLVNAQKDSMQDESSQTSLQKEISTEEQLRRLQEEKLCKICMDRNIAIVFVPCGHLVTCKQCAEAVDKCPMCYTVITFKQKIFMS
Experiment [11] deals with XIP peptide (Xip251-270) binding. The experiment can be described thus: XIP fragment 251-270 binding compounds – biochemical, small-molecule microarray, fluorescence 635/667 nm, 0.1 µg/mL protein, primary screen (AID 1182). Conditions: fluorescent protein binding, 635 nm, higher = more signal, called active from +8 up or from −8 down.
For the next experiment, the system named is XIP peptide (Xip251-270). Briefly: compounds binding XIP fragment 251-270 – biochemical, small-molecule microarray, fluorescence 635/667 nm, 0.5 µg/mL protein, primary screen (AID 1183). The settings on record: fluorescence 635 nm, higher = more signal.
Experiment [12] is described as follows: blood-stage malaria parasite viability loss – strain 3D7, DAPI fluorescence, 100 nL, primary screen (AID 1184).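 Further: parasites grown inside human red blood cells in medium with human serum.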 The settings on record: P. falciparum 3D7 growth, 3 d, higher = more signal.
Experiment [13] addresses Homeobox protein Hox-A13 (Mus musculus) (UniProt Q62424). The experiment can be described thus: disruptors of Hoxa13 oligonucleotide interaction – biochemical, fluorescence polarization, labeled oligonucleotide, primary screen (AID 1185). Conditions: Hoxa13:DNA binding, 15 min, higher = more signal, called active from +8 up or from −8 down.
Experiment [14] is described as follows: blockers of DNA damage checkpoint Chk1 activation – imaging, HeLa, hydroxyurea, phospho-Chk1 antibody, percent positive cells, primary screen (AID 1186). Conditions: hydroxyurea-induced phospho-Chk1 immunofluorescence imaging, higher = more signal.
Experiment [15] in a line: blockers of DNA damage checkpoint Chk1 activation – imaging, HeLa, hydroxyurea, phospho-Chk1 nuclear intensity, primary screen (AID 1187). Conditions: hydroxyurea-induced phospho-Chk1 immunofluorescence imaging, higher = more signal.

Homeobox protein Hox-A13 (Mus musculus), sequence (Q62424 whole entry, looked up): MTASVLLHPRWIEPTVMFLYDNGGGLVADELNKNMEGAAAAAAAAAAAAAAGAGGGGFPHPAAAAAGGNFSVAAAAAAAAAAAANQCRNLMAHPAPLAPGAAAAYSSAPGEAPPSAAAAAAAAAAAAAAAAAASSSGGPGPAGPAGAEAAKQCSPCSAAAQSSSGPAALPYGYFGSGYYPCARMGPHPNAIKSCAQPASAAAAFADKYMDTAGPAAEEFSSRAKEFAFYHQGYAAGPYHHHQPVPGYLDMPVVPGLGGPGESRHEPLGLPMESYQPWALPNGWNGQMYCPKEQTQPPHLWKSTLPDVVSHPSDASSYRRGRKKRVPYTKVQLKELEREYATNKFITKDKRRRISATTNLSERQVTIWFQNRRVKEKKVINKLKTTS
Dihydroorotate dehydrogenase (quinone), mitochondrial (Plasmodium falciparum (isolate 3D7)), sequence (Q08210 whole entry, looked up): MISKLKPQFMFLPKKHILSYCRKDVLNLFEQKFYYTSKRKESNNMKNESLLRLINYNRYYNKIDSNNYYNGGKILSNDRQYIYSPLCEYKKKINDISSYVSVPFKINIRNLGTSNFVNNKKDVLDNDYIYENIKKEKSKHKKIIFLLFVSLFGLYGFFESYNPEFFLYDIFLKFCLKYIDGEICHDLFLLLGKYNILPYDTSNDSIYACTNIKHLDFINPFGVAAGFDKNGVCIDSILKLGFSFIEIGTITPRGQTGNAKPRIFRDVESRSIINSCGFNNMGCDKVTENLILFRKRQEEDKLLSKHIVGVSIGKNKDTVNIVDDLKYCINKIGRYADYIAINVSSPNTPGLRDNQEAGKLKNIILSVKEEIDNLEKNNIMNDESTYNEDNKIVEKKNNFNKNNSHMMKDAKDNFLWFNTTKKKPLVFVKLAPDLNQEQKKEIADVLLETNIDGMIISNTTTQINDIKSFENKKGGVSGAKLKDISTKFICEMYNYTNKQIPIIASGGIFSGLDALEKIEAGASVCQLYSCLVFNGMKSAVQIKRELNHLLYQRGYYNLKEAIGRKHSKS

As to `CCCCCN1CC=CC23O[C@@H]4/C=C\CCC(C)OC(=O)C4[C@H]2C(=O)N(CCCCCCO)[C@@H]3C1=O` (some centres undefined), the z-score in experiment [1] was 1.1; in [2], -0.262 (inactive); in experiment [3], 0.798 (inactive); in experiment [5] it was 0.165 (inactive); in experiment [6], 0.422 (inactive); in [7], 1.11 (inactive). The z-score was 0.848 (inactive) in [8]; 1.26 in experiment [9]; 0.162 in [12]; -4.71 (inactive) in experiment [13]; -0.0032 (inactive) in experiment [14]; 0.453 (inactive) in experiment [15]. The composite z-score in experiment [4] was -1.35 (inactive); in [10], -0.359; in experiment [11], 0.185 (inactive); in the experiment on XIP peptide (Xip251-270) it was 0.459.
In the case of `C=C(COC)/C(=C/C[C@H](OC(C)=O)c1cccc(OCCO)c1)c1cnc2ccccc2c1`, the z-score in experiment [1] is -0.0054; in experiment [2], 1.02 (inactive); in experiment [3] it was -0.496 (inactive); in experiment [5] it was 0.0721 (inactive); in experiment [6] it was 1.56 (inactive); in experiment [7], -0.901 (inactive). In addition, the z-score was -0.856 (inactive) in [8]; -0.58 in experiment [9]; -2.62 in experiment [12]; -5.87 (inactive) in [13]; -0.104 (inactive) in experiment [14]; 0.276 (inactive) in experiment [15]. Moreover, the composite z-score was -6.23 (inactive) in [4], -0.0749 in experiment [10], 1.46 (inactive) in experiment [11] and 0.75 with XIP peptide (Xip251-270).
Turning to `CN(C)C(=O)[C@@]1(CCC(=O)OC(C)(C)C)N=C(c2ccc(OCCCO)cc2)O[C@H]1c1ccccc1CN=[N+]=[N-]`, the z-score in experiment [1] was 0.891; in experiment [2] it was 0.481 (inactive); in [3], -1.19 (inactive); in experiment [5], 0.317 (inactive); in experiment [6], -0.0065 (inactive); in [7], 0.364 (inactive). In addition, the z-score in [8] is 0.98 (inactive); in experiment [9], 0.885; in [12] it was -2.32; in experiment [13], -5.91 (inactive); in [14], 0.234 (inactive); in experiment [15] it was 0.422 (inactive). Besides, the composite z-score is -0.261 (inactive) in [4], -0.0272 in [10], 1.14 (inactive) in experiment [11] and 0.316 with XIP peptide (Xip251-270).
Regarding `O=C(CS)NCCCCCCNC(=O)[C@@H]1C[C@@H]2C(=O)NCC(=O)N2[C@@H]1c1ccc(O)cc1`, the z-score in [1] is 0.263; in [2], -0.185 (inactive); in [3] it was 0.426 (inactive); in experiment [5], 0.171 (inactive); in experiment [6], -1.97 (inactive); in [7], 0.858 (inactive). In addition, the z-score in experiment [8] is 1.62 (inactive); in experiment [9] it was 0.0464; in [12], 0.271; in experiment [13], -1.63 (inactive); in [14] it was -0.0858 (inactive); in [15], 0.201 (inactive). Besides, the composite z-score in [4] is -0.757 (inactive); in experiment [10], -0.02; in experiment [11], 1.06 (inactive); in the experiment with XIP peptide (Xip251-270) it was 0.897.
Turning to `COCC1=C2[C@@H](CCc3ccccc3)OB(O)C[C@@H]2[C@@H]2C(=O)N(C)C(=O)[C@@H]2C1`, the z-score in experiment [1] was -0.227; in [2], -0.926 (inactive); in experiment [3] it was -0.439 (inactive); in experiment [5], 0.294 (inactive); in experiment [6], 0.0903 (inactive); in [7] it was -0.0919 (inactive). Besides, the z-score in experiment [8] was 0.0253 (inactive); in experiment [9] it was -0.377; in experiment [12], 1.22; in [13], -7.72 (inactive); in experiment [14], 0.684 (inactive); in experiment [15] it was 1.24 (inactive). Moreover, the composite z-score in experiment [4] was -0.173 (inactive); in experiment [10], 0.0512; in [11] it was 0.0872 (inactive); in the experiment with XIP peptide (Xip251-270), 0.763.
For `Cc1ccc([C@H]2C(C(=O)O)=C[C@@H](C(C)(C)C)N2S(=O)(=O)c2ccc(C)cc2)cc1`, the z-score in experiment [1] was -0.553; in experiment [2], -0.405 (inactive); in experiment [3], -0.648 (inactive); in experiment [5] it was 0.353 (inactive); in experiment [6] it was -0.0566 (inactive); in [7], -1.36 (inactive). For the same molecule, the z-score in experiment [8] is -0.387 (inactive); in experiment [9], -2.49; in experiment [12], 1.64; in experiment [13], -4.73 (inactive); in experiment [14] it was 0.695 (inactive); in experiment [15], 0.255 (inactive). The composite z-score in [4] was -0.241 (inactive); in experiment [10] it was 0.193; in [11], 0.629 (inactive); in the experiment with XIP peptide (Xip251-270), 0.854.
Consider `O=C1c2ccccc2[C@](Cc2ccccc2I)(C(=O)NC2CC2)[C@H](c2ccc(CO)cc2)N1Cc1ccccc1C(F)(F)F`, for which the z-score was -0.113 in experiment [1]; -0.637 (inactive) in [2]; 0.762 (inactive) in [3]; 0.842 (inactive) in [5]; 0.108 (inactive) in experiment [6]; 0.169 (inactive) in experiment [7]. Also, the z-score is -0.707 (inactive) in experiment [8]; 0.154 in [9]; -1.89 in [12]; -4.02 (inactive) in experiment [13]; -0.0771 (inactive) in [14]; -0.189 (inactive) in [15]. Also, the composite z-score is 0.129 (inactive) in experiment [4], 0.125 in experiment [10], 0.135 (inactive) in experiment [11] and 0.59 in the experiment on XIP peptide (Xip251-270).
With `C=CCC(OC(C)=O)[C@@H]1[C@@H](N(Cc2cccc3ccccc23)C(=O)Cc2ccc(F)cc2)c2cc(OCCCO)ccc2N1C(=O)c1ccc(-c2ccccc2)cc1` (some centres undefined), the z-score is -0.271 in experiment [1]; 0.388 (inactive) in experiment [2]; -0.0279 (inactive) in experiment [3]; 0.231 (inactive) in experiment [5]; -0.163 (inactive) in experiment [6]; -0.386 (inactive) in [7]. For the same molecule, the z-score was -0.0169 (inactive) in [8]; 0.336 in experiment [9]; -1.69 in [12]; -1.09 (inactive) in experiment [13]; 0.19 (inactive) in [14]; -0.39 (inactive) in [15]. Also, the composite z-score in experiment [4] is 0.366 (inactive); in [10], 0.0623; in experiment [11], -1.31 (inactive); in the experiment on XIP peptide (Xip251-270), -1.14.
On to `CC(=O)NCCCC[C@@H]1NC(=O)[C@H]2C[C@@H](C(=O)NCCCCCNC(=O)CS)[C@@H](c3cccc(OCCO)c3)N2C1=O`, for which the z-score was -0.223 in experiment [1]; 0.332 (inactive) in experiment [2]; -0.0374 (inactive) in experiment [3]; 0.559 (inactive) in experiment [5]; -0.39 (inactive) in experiment [6]; -0.0744 (inactive) in experiment [7]. Also, the z-score in experiment [8] was 0.382 (inactive); in experiment [9], -0.653; in [12] it was -0.559; in experiment [13] it was -3.69 (inactive); in [14], 0.276 (inactive); in [15], 0.591 (inactive). For the same molecule, the composite z-score in [4] is 0.657 (inactive); in experiment [10] it was 2.75; in [11], 4.01 (inactive); with XIP peptide (Xip251-270), 0.854.
